Source: the supplement of paper PMC11417369
Over roughly 25,000 sequences, “ln(normalized median fluorescence intensity)” has its median near 6.7; the highest 2% begin near 10. Many of the other results were omitted from the sample, so the highest values are more common in it than they were.

System: PfHDP1 homeodomain (GST-tagged)
Assay: gcPBM binding intensity (ln(normalized median fluorescence intensity)); higher = stronger DNA binding
Procedure, shortened: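 Binding intensity values are the highest Masliner-normalised natural-log median intensity among replicate spots of either probe orientation. The binding step lasted 1 h in 1× PBS with 1% milk, 0.2 mg/ml BSA, 0.5% salmon testes DNA and 0.03% Triton X-100, using GST-tagged P. falciparum DNA-binding domains expressed in E. coli on an Agilent 4 × 180k array of primer-extended double-stranded 36-bp intergenic genomic probes plus negative controls. Alexa488 anti-GST antibody and a 488 nm scan detected bound protein.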

Sequence | gcPBM binding intensity (ln)
TCGTGTGAAAATATTACACACATTTACTATAGTATC [CACACA_site7590] | 6.65
AAATAATAAATTATAACACACATATATATATATATA [CACACA_site4045] | 9.33
TTATGGTGCATGAAATCACACATTGATATATATGCT [CACACA_site5352] | 8.81
AAAATTAAAATATATACACACATATATATATTAAAT [CACACA_site4419] | 6.25
ATCAAAATTGTCATTACACACCTTTATTTTTAGAAT [CACACA_site1813] | 6.6
ATATAATATTAGTGCACACACAAAAATGTACTAAAC [CACACA_site632] | 10.4
TTATATGTATATATAGTGCAGAACAAAAGATTATAT [GTGCAC_site9599] | 7.69
TATAAAAATATATATATATATATATATATATATATA [TGCATGCA_negctrl_site541] | 9.32
AAATAAAAGGTTGAGAGTACATTTTTGTGTATGTAT [XGTACX_site5547] | 6.49
TTCTAAAATTATATAGTGCAATTATATTAATTTTTC | 8.98
TATATATATATATGTGCACACATAAAGATATTATTT [CACACA_site3734] | 10.6
TTATATTTTACAAATGCACACATAATTTTTTTTTTT [CACACA_site8890] | 9.76
TATATTTATGTATATGTGCACATAAATTTAAGAATG [GTGCAC_site9512] | 10.9
CCTTGTCTTTTTTTTTTTTTTTTTTCTTCTTATTTT [GTGCAC_negctrl_site523] | 6.24
TTTAAAAAATTATATTCACACACATACACATATATA [CACACA_site8076] | 6.95
ATATATTAAAAACGATGTACCCTGAACTAAAAAAAA [XGTACX_site4986] | 6.52
TCATTAAATGTTTAGGTGCATACTTTAATTTTTAAT [GTGCAC_site9906] | 9.31
TGCAAAAAATTCCACACACACACACGCATATAAATA [CACACA_site6696] | 6.72
TGTGTTTATACGTTTTGTACATATTTTTATTTTGTA [XGTACX_site6425] | 6.74
ATAACTAAATGATATTGTACAAAATAATTATATATT [XGTACX_site1331] | 6.38
GTATTTCTTTAATATACACACACCAAAACAAAAAAA [CACACA_site579] | 6.98
AAAAAAATAGTCTTCTTGCACTTTTTAATTTATTTT | 6.7
CATATACAGAAACACACACACACATAAATAAATATA [CACACA_site1343] | 6.84

Sequence | gcPBM binding intensity (ln)
CCACGAGAATATATAGTGCATAATAATTTTTTTTTG | 8.82
AGAGGTAGAGAGAAAACATGCATAATGATTTTCATA [TGCATGCA_site958] | 6.1
TGTTTGTAATTATGTATGCACTTTTTTGTATGTGTG [GTGCAC_site9668] | 7.52
GAAATTTGTTATTGCACACAAATTTTTCTTTTTTTA [CACACA_site2339] | 9.6
TACAAAATAAAAATAATTCTTTCAAAAAATAATAAA [XGTACX_negctrl_site368] | 5.86
AATGATACTTAGGGGCATGTCTCTGGGGGCATAACC [CACACA_negctrl_site591] | 6.63
ATATTATATATATGTGCACACAAAAGATATATATAT [CACACA_site2125] | 10.5
AAATAAAAAGGGTGCACACAAAAATATATATATATA [CACACA_site1728] | 10.4
ATATTTAAATAATATTCACACACAAAATTATATTTT [CACACA_site7955] | 6.44
TATATGAAATATTATGCACACAATATATAATATGAT [CACACA_site936] | 10.2
GAAAGAAATAAAGGTGGTACATAAATAAAAACTAAG [XGTACX_site4826] | 6.97
TACATTTTTATTTTTACACACATATTTATTTATATA [CACACA_site6609] | 7.06
CGTATGCACAAATTATGTACTTATATATATATATAT [XGTACX_site2348] | 10.9
TTATATGCATAAAAAGGTACACATATATAAATAAAT [XGTACX_site6894] | 6.68
TATATATATATAATTGCACACATCAAGTTTGATGTT [CACACA_site1288] | 9.99
TATATAATATATAAATGTACTTTTGTCTTATATGAA [XGTACX_site7211] | 6.32
CTTGTCATTTGGCACACACACATGTATAGGTTATTA [CACACA_site5656] | 6.72
TTTCTAATTTATATCACACACATATATTTATAGTAA [CACACA_site6280] | 6.53
AAAAAAAAAAAAAAAGGTACAGTAAAAAATTCCTCT [XGTACX_site5947] | 6.46
TATTTATACATACATACACACATATAGATTTATATT [CACACA_site7851] | 6.85
ATTATCCATGCATTTACACACACACCCAAAAAAATT [CACACA_site4101] | 7.67
AGCTCTTGTCATTTTGCACACACACCCGTATAGGTT [CACACA_site3056] | 10.3
ACTTTTTTGAACAACGTGCACGTATTCATAACAAAA | 10.6

Sequence | gcPBM binding intensity (ln)
ATAAATAATTATATATGTACACATTATGAATGGATA [XGTACX_site8336] | 6.74
ATTTATATATCGCCCACACACATGTGATTATTTATA [CACACA_site6905] | 7
AAAAAAAAAAAAAAGAGTACACAGACGTTCAAAGGT [XGTACX_site7566] | 6.85
GTATGTTTGTTATGCACACAAATGCATCTTATTTCC [CACACA_site2690] | 10.8
CCAATACTGTTTAAATGTACAAGTAGGAGGTTAATT [XGTACX_site7260] | 6.64
AAAGGAAAAAAAAGCACACACAATATTACTTGAAAT [CACACA_site2588] | 6.9
AAGACAAATTTTACATGTACAAATATATTACATATA [XGTACX_site7060] | 6.83
TGGGCACCCATATACACACACAAATACAATGATAAA [CACACA_site4762] | 6.48
TCTACTATTATATATTGTACAAATGATACTTATATT [XGTACX_site1819] | 6.61
AGCACGCACAGACACACACACATATTTATATTTATA [CACACA_site6291] | 7.62
AAAATGCATTTGATGTGTACGCATTATAAAGAACAA [XGTACX_site4203] | 7.39
TTTTTTTCTCTCTCTACACACAAGGTTTAATTTAAA [CACACA_site1690] | 6.81
ATACCATATAATTATGTGAGAAAATATAATATTCAT [CACACA_negctrl_site310] | 6.55
AACAAATGTTAAATGTTTAAGGAGAAAATAAAGACA [CACACA_negctrl_site1163] | 6.75
CTTATATTAATTATTACACACATATTTATAAATGCA [CACACA_site6501] | 6.66
TTGTACAAAAATAATGCACACTATATCAAGTTTTTT [CACACA_site5898] | 10.3
TAATAAATAAAAACATGTACATATATACATATATGT [XGTACX_site485] | 6.35
TTAATTTATTTATGCACACATATATAATTACCCATA [CACACA_site682] | 10.7
AAGTTTTCTTAAAATTGTACTTTTCAAAAATAATCT [XGTACX_site277] | 5.83
AACCATTTTAAATATGCACACAGATGCACTAACACA [CACACA_site8565] | 10.5
TTCATGCTTATATGTGCACACACAAAAGAAAAGAAA [CACACA_site1656] | 10.8
GTTTTTAGTATTTTTTGTACTTAATACATAGCCTTA [XGTACX_site7318] | 6.22
ATGAATCCTTAATATGAACACACAAATATATTACAC [CACACA_site7943] | 6.7

Sequence | gcPBM binding intensity (ln)
TTTTTTTTTTTTTTTGTGCACAATTATTTCAATTTT [GTGCAC_site9884] | 10.2
AATGAGAAGGACTGCACACTAAAATGGAAGGAGAAA [CACACA_site1575] | 6.97
TTGTTGTGTATTATCGTGCACATAATATAAAAGATT | 10.5
TTTGTAGTTTGCACATGTACACATTTCAAAATAAAG [XGTACX_site7568] | 10.7
TATGAAAAAATATATACACACATAATAAAGGTATAT [CACACA_site3737] | 6.42
TATTTTATAATAGGCACACATATAAAAATATATATA [CACACA_site4127] | 6.57
AATTAGACATAATATACACACATATATTATATATAT [CACACA_site2691] | 6.91
TTTTCATATTATAGTGCACACAAAAATATATATATG [CACACA_site8929] | 10.3
CTTTATATATATTGCGTGCACATTTTTTTTTTTTTT | 9.4
CCACGTATACGATGCACACGTATGCTTTATATATAG [CACACA_site4108] | 8.58
AAATATTACATACACGCACACATTAATATATTTAAA [CACACA_site2603] | 7.25
CACTTCATAAAAATTGCACACATATAATAATGTACA [CACACA_site8692] | 10.1
TAATATAATATATGCACACAAATATGTATTTATGTG [CACACA_site5210] | 10.1
TATAAACCTTTTTGCACGCACACAAAAAAAAAATAA [CACACA_site168] | 9.61
ATATCAACTGAATTGTATAGGCGATAAAAGAAAAAA [CACACA_negctrl_site1334] | 6.58
AAAAAAATTAATGTGTGTACTTAGATATAATGTTTA [XGTACX_site8862] | 6.43
TAAATTTTAATATGCACACAAAATGTTATATTAAAA [CACACA_site4366] | 9.86
TACTTAATTATAAGGACATGCACAAAAGGAATTATT [TGCATGCA_site468] | 8.01
TATAATTATTTTTTCACACATATGTATTTATATATA [CACACA_site4205] | 7.05
ATTTAGAAAAATAAAACACACATATATCTGTAAATA [CACACA_site6119] | 6.53
TATATATATATATATACATGCATATATATAATATAT [TGCATGCA_site763] | 9.32
